Screening data from PubChem.
The list is not random: actives were taken first. Their share in the collection is about 1.9%.
MsrA act = activators of bovine methionine sulfoxide reductase A; purified bovine MsrA, absorbance read-out; activation, % at 10.6 µM; hit rate 0.3% among 360,000; in the data active = activation above about 7.5%
MsrA inh = bovine MsrA inhibition; inhibition, % at 15.5 µM; hit rate 0.75% among 360,000; purified bovine MsrA, absorbance read-out; AID 651718; in the data active = inhibition above about 4.5%
PLC-gamma1 inh = PLC-gamma1 (human) inhibition, primary screen | inhibition, % at 12.2 µM | purified PLC-gamma1, fluorogenic substrate, fluorescence | AID 720700 | hit rate 0.84% among 370,000 | P19174
PLC-beta3 inh = PLC-beta3 (human) inhibition, primary screen | hit rate 0.18% among 370,000 | AID 720704 | Q01970 | Purified PLC-beta3, fluorogenic substrate, fluorescence | inhibition, % at 12.2 µM; in the data active = inhibition above about 11%
Target sequence (Q01970 whole entry, looked up): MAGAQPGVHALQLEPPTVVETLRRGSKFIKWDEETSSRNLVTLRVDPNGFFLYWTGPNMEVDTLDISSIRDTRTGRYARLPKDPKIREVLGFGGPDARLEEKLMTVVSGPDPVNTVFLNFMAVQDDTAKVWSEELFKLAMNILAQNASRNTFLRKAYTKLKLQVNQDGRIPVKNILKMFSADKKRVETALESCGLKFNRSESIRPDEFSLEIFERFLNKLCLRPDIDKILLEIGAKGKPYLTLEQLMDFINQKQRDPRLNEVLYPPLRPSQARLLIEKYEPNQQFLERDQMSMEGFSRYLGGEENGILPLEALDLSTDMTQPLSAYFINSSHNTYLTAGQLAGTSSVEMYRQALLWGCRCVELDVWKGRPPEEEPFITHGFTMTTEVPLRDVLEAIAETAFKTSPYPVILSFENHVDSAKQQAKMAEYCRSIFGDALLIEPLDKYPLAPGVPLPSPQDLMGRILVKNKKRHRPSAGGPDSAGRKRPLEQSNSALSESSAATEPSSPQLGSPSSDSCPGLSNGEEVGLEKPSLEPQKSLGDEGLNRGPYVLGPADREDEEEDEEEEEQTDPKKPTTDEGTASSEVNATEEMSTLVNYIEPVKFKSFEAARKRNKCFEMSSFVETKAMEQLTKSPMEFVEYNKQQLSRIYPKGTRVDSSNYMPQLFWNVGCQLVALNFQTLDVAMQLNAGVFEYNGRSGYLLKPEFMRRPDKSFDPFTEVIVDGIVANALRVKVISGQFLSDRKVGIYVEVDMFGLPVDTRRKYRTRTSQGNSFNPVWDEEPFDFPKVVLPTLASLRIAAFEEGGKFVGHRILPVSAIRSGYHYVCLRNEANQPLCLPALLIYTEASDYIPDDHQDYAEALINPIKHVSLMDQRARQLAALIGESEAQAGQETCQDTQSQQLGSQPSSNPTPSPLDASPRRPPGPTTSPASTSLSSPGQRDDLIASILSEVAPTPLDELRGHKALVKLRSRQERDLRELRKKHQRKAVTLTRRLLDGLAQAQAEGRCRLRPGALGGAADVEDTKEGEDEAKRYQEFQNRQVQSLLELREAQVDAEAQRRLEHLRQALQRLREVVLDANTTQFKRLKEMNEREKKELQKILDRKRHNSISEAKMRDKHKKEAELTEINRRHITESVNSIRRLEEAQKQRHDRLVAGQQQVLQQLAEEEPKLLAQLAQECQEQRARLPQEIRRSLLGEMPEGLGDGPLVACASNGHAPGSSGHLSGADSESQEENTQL
PLCg1 ctr = counter-screen for PLC-beta3 inhibitors: inhibitors of human PLC-gamma1. shares compounds with PLC-gamma1 inh. purified PLC-gamma1, fluorogenic substrate, fluorescence. inhibition, % at 12.3 µM. hit rate 3.1% among 3,300. AID 743258
PLCbeta3 conf = confirmation of human PLC-beta3 inhibitors. shares compounds with PLC-gamma1 inh. purified PLC-beta3, fluorogenic substrate fluorescence. inhibition, % at 12.3 µM. hit rate 1% among 3,300. AID 743261; in the data active = inhibition above about 11%
Large screens that a line does not name were inactive (follow-up assays come after a bar, where shown). Rule as the data show it, unless noted: active = inhibition above about 9.5%; inactive = the rest.

O=C(Nc1ccc(C(=O)O)cc1)/C(=C\c1ccccc1)NC(=O)c1ccco1	none
COc1ccc(OC)c(-c2csc(NC(=O)COC(=O)C3(C)CC3(Cl)Cl)n2)c1 (stereo unspecified)	PLC-gamma1 inh 16 | PLCg1 ctr inactive | PLCbeta3 conf inactive
O=C1c2ccccc2C(=O)N1Cc1cccnc1	PLC-gamma1 inh 12.4 | PLCg1 ctr inactive | PLCbeta3 conf inactive
CCCCCCCCCCOC(=O)Cn1c(COc2ccc(Cl)cc2)[n+](C)c2ccccc21	PLC-gamma1 inh 13 | PLCg1 ctr inactive | PLCbeta3 conf inactive
O=[N+]([O-])c1ccccc1/C=C/C=Nn1c(-c2ccc(F)cc2)n[nH]c1=S	none (no result: MsrA act, MsrA inh)
CCCC(=O)Nc1nc2ccc(OC)cc2s1	none
CC(=O)c1ccc(N2CCN(C(=O)c3ccc(Br)cc3)CC2)c(F)c1	PLC-beta3 inh 12 | PLCg1 ctr inactive | PLCbeta3 conf inactive
Cc1cc(NC(=O)c2ccc3c(c2)OCO3)ccc1NC(=O)c1ccccc1	PLC-beta3 inh 12 | PLCg1 ctr inactive | PLCbeta3 conf 15
COc1cc(OC)cc(-c2nc3ccccc3s2)c1	none
Cc1ccccc1OCCCc1c(C)n[nH]c1C	PLC-gamma1 inh 9.8 | PLCg1 ctr inactive | PLCbeta3 conf inactive
COC(=O)c1cn(C)c2ccc(S(=O)(=O)N(C)C3CCCCC3)cc2c1=O	PLC-gamma1 inh 11 | PLCg1 ctr inactive | PLCbeta3 conf inactive
CCOC(=O)C1CCN(C(=O)c2cc(C)n(C(C)(C)C)n2)CC1	PLC-gamma1 inh 11 | PLCg1 ctr inactive | PLCbeta3 conf inactive
Cn1cc(-c2nnnn2-c2ccccc2)c(=O)c2ccccc21	PLC-beta3 inh 12 | PLCg1 ctr inactive | PLCbeta3 conf inactive
O=Cc1cc(N=Nc2ccccc2Cl)ccc1O	none
Nc1nc(Nc2ccccc2F)nc(NCc2ccco2)c1[N+](=O)[O-]	PLC-gamma1 inh 13 | PLCg1 ctr inactive | PLCbeta3 conf inactive
O=C(N/C(=C/c1ccccc1)C(=O)N1CCCCC1)c1ccccc1	none
CC(C)(C)OC(=O)[C@H](Cc1ccccc1)NC(=O)c1nc[nH]c1C(=O)N[C@@H](CCCCN)C(=O)OC(C)(C)C	none
COC(=O)c1cn(C)c2ccc(S(=O)(=O)N3CCCCC3)cc2c1=O	PLC-gamma1 inh 12 | PLCg1 ctr inactive | PLCbeta3 conf inactive
COC(=O)CCN1CCSCCS1(=O)=O	none (no result: MsrA act)
COC(=O)C1=C(C)N(Cc2ccccc2C(F)(F)F)C(=NCc2ccc(OC)cc2)NC1c1cccc(Cl)c1 (stereo unspecified)	none (no result: MsrA act)
C[C@H](O)[C@@H]1C(=O)N2CCc3c([nH]c4c(-c5ccccc5)cccc34)[C@@H]2C[C@@H]1N(C)C(=O)c1ccccc1F	none (no result: MsrA act)
CCN(CC)c1ncnc2c1ncn2[C@H]1CN(Cc2cccnc2)C[C@@H](CO)O1	none
CC(=O)Nc1nc2ncccn2c1-c1ccccc1	none (no result: MsrA act, MsrA inh)
C[C@H](CO)N1C[C@H](C)[C@@H](CN(C)S(C)(=O)=O)OCc2cn(nn2)CCCC1=O	none (no result: MsrA act)
CC(C)N(CCO)C(=O)CCc1nnc(Cc2cccc(C(F)(F)F)c2)o1	PLC-gamma1 inh 9.7 | PLCg1 ctr inactive | PLCbeta3 conf inactive
O=C(CN1CCN(Cc2ccccc2Cl)CC1)N/N=C/C=C/c1ccco1	none
O=Cc1cc(N=Nc2cccc(C(=O)O)c2)ccc1O	PLC-gamma1 inh 14 | PLCg1 ctr 29 | PLCbeta3 conf inactive
CN(CC(=O)Nc1ccc(F)c(F)c1F)C(=O)CCN1C(=O)C2CC=CCC2C1=O (stereo unspecified)	none
COc1ccc(NC(=O)CSc2nnc(C)n2C2CC2)cc1S(=O)(=O)N1CCOCC1	PLC-gamma1 inh 9.8 | PLCg1 ctr inactive | PLCbeta3 conf inactive
O=[N+]([O-])c1ccc(SN2CCCCC2)c([N+](=O)[O-])c1	none (no result: MsrA act)
O=C(NCC1CCN(C(=O)C(=O)c2cc3ccccc3o2)CC1)c1ccc2c(c1)OCCCO2	none (no result: MsrA act)
O=C(NCCOc1ccccc1F)c1cc(F)c(F)cc1Cl	none
Cc1ccc(C)c(NC2CCCCC2NS(=O)(=O)c2ccccc2)c1 (stereo unspecified)	none
COc1cccc(C2(O)CCN(C(=O)C3CC3)CC2)c1	none
O=C(Cn1nnc(-c2ccccc2NC(=O)C2CC2)n1)NC1CCCCC1	PLC-gamma1 inh 11 | PLCg1 ctr inactive | PLCbeta3 conf inactive
O=C(CN1CCN(C(c2ccccc2)c2ccccc2)CC1)Nc1ccc(N2CCOCC2)cc1	none
CCCCOC(=O)n1c(=O)oc2cc(S(=O)(=O)N3CCCCC3)ccc21	PLC-gamma1 inh 11 | PLCg1 ctr inactive | PLCbeta3 conf inactive
CC1(C)CC2(CC(C)(C(=O)CSc3nc4ccccc4s3)OC2=O)C(=O)O1 (stereo unspecified)	PLC-gamma1 inh 16, PLC-beta3 inh 11 | PLCg1 ctr inactive | PLCbeta3 conf inactive
